Results filed as inconclusive are left out. Entries that show only a call come without a potency. Active and inactive are the calls of the source. Unless noted, the call rests on the fitted dose curve; in most records, active means well fitted curve in the direction sought with a large enough effect; inconclusive means small, poorly fitted or top-dose-only effect, or another doubt; inactive means no such curve, though single readings can be large; an effect the other way counts as inactive or inconclusive.
How the values were obtained:
[1] = HepG2 viability counterscreen (readout 2: ATP content) against the NCATS DSHEA and TCM libraries (AID 1794840)
Method in brief: (§1)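 1,000 HepG2 cells/well, 4 h attach; compounds ~24 h, 37C/5% CO2. Readout 1: GF-AFC 25 uM final, 30 min, fluorescence 380/510 nm. Readout 2: CellTiter-Glo, 30 min RT, luminescence.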

[2] = HepG2 viability counterscreen (readout 1: protease activity) against the NCATS DSHEA and TCM libraries (AID 1794841);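 further: cells exposed to compounds for about 24 h before the protease read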
Method in brief: as §1

[3] = molecular target: Metallo-beta-lactamase type 2 (Klebsiella pneumoniae) (UniProt C7C422); experiment: qHTS to identify inhibitors of the New Delhi Metallo-beta-lactamase (NDM): assay validation screen against the NCATS LOPAC Collection (AID 1794843);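 further: nitrocefin turnover by NDM-1 measured as 485 nm absorbance at plateau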
Method in brief: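 Nitrocefin hydrolysis (50 uM substrate stock) by NDM-1, 2 nM final, was followed by 485 nm absorbance after compound preincubation; buffer was 50 mM HEPES pH 7.0, 1 uM ZnSO4, 0.01% Tween20.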

[4] = molecular target: Glutathione peroxidase 1 (Homo sapiens) (UniProt P07203); experiment: Primary qHTS Assay for Inhibitors of Recombinant Selenoprotein Glutathione Peroxidase 1 (GPX1) (AID 1845191); further: nearly all actives have a fitted effect of over 65% in size
Method in brief: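 NADPH consumption tracked by fluorescence at 340/450 nm between t=0 and t=15 min, room temperature. Final mix: 10 nM GPX1, 100 nM glutathione reductase, 1 mM GSH, 0.5 mM NADPH, 0.5 mM cumene hydroperoxide, 0.01% BSA; 30 min compound–enzyme preincubation.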

[5] = molecular target: Phospholipid hydroperoxide glutathione peroxidase GPX4 (Homo sapiens) (UniProt P36969); experiment: Primary qHTS Assay for Inhibitors of Recombinant Selenoprotein Glutathione Peroxidase 4 (GPX4) (AID 1845192); further: nearly all actives have a fitted effect of over 65% in size
Method in brief: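 NADPH consumption followed by fluorescence at 340/450 nm, t=0 and after 15 min at room temperature. Reaction started with cumene hydroperoxide (0.5 mM final) after 30 min compound–GPX4 preincubation; final 200 nM GPX4, 100 nM GR, 1 mM GSH, 0.5 mM NADPH.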

[6] = molecular target: Nuclear receptor subfamily 1 group I member 3 (Homo sapiens) (UniProt Q14994); experiment: Primary qHTS for antagonist of constitutive androstane receptor (CAR) against the NCATS DSHEA and TCM libraries (AID 1794836);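 further: HepG2 cells stably expressing hCAR with CYP2B6 luciferase reporter stimulated by CITCO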
Method in brief: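 Antagonist mode: CAR reporter luminescence (ONE-Glo) in HepG2-CYP2B6-hCAR cells stimulated with 48 uM CITCO (final) over 24 h at 37 C, compounds titrated; viability read first by CellTiter-Fluor fluorescence.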

[7] = Viability counterscreen for antagonist of constitutive androstane receptor (CAR) against the NCATS DSHEA and TCM libraries (AID 1794837);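 further: compound exposure lasted 24 h before viability reading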
Method in brief: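 Cell viability, CellTiter-Fluor, Ex/Em 405/540 nm, 1 h at 37C. HepG2-CYP2B6-hCAR, 2,500 cells/well; cpds + CITCO 48 uM final (antagonist mode), 24 h, 37C/5% CO2.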

[8] = Viability counterscreen for agonist of constitutive androstane receptor (CAR) against the NCATS DSHEA and TCM libraries (AID 1794838)
Method in brief: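 Viability by CellTiter-Fluor fluorescence, 405/540 nm, after 1 h at 37C. HepG2-CYP2B6-hCAR cells were exposed 24 h to test substances in presence of 0.75 uM PK11195 (final).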

[9] = molecular target: Nuclear receptor subfamily 1 group I member 3 (Homo sapiens) (UniProt Q14994); experiment: Primary qHTS for agonist of constitutive androstane receptor (CAR) against the NCATS DSHEA and TCM libraries (AID 1794839);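 further: HepG2 cells expressing human CAR with a CYP2B6 reporter plus PK11195 antagonist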
Method in brief: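 Luminescence from ONE-Glo luciferase was the agonist read-out in HepG2-CYP2B6-hCAR cells exposed 24 h to test substances. Wells also held the CAR antagonist PK11195 at 0.75 µM final. Viability was by CellTiter-Fluor fluorescence.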

[10] = molecular target: Catechol O-methyltransferase (Homo sapiens) (UniProt P21964); experiment: Confirmatory Screen for Target Class Profiling of Small Molecule Inhibitors of Methyltransferases (AID 1745852; calls by dose curve); details: MTase-Glo luminescence, SAH detection, recombinant enzyme; measured here: COMT max response; stronger effect = lower value
[11] = molecular target: Guanidinoacetate N-methyltransferase (Homo sapiens) (UniProt Q14353); experiment: as above; details: MTase-Glo luminescence, SAH detection, recombinant enzyme; activity change, negative = inhibition: at 57.3 µM (top of the series) unless noted
[12] = molecular target: Nicotinamide N-methyltransferase (Homo sapiens) (UniProt P40261); experiment: as above; details: MTase-Glo luminescence, SAH detection, recombinant enzyme; measured here: NNMT max response; stronger effect = lower value
[13] = molecular target: Phenylethanolamine N-methyltransferase (Homo sapiens) (UniProt P11086); experiment: as above; details: MTase-Glo luminescence, SAH detection, recombinant enzyme; measured here: PNMT max response; stronger effect = lower value
[14] = NCATS anti-infectives library activity on HEK293 viability as a counter-qHTS vs the C. elegans viability qHTS (AID 1745854)
Method in brief: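 Cytotoxicity counter-screen to a worm viability qHTS: CellTiter-Glo luminescence read 10 min after reagent addition. Compounds (final up to 41.7 uM, a 1:5 dilution series) incubated 24 hr at 37C with 1,500 HEK293 cells per well; digitonin control.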

Sequence of Metallo-beta-lactamase type 2 (Klebsiella pneumoniae) (C7C422 whole entry, looked up): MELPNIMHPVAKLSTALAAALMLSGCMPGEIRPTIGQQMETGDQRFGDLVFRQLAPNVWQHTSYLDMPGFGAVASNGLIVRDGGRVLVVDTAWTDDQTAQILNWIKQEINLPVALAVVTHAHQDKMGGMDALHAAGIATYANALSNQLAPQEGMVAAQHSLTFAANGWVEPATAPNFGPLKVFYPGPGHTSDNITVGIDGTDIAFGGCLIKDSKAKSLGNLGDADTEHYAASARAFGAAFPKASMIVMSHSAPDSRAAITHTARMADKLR
Sequence of Phospholipid hydroperoxide glutathione peroxidase GPX4 (Homo sapiens) (P36969 whole entry, looked up): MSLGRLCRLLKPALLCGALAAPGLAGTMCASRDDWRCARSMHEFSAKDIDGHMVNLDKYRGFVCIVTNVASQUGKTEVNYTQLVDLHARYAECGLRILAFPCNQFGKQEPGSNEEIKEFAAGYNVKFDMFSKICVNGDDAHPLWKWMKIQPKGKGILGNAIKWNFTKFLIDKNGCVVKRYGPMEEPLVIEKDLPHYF
Sequence of Glutathione peroxidase 1 (Homo sapiens) (P07203 whole entry, looked up): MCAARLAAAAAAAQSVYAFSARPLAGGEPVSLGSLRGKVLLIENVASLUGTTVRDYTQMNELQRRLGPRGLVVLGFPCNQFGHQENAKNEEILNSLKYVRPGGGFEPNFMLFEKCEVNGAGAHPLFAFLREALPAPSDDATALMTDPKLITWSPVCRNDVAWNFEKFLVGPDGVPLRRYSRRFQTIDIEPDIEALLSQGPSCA
Sequence of Nicotinamide N-methyltransferase (Homo sapiens) (P40261 whole entry, looked up): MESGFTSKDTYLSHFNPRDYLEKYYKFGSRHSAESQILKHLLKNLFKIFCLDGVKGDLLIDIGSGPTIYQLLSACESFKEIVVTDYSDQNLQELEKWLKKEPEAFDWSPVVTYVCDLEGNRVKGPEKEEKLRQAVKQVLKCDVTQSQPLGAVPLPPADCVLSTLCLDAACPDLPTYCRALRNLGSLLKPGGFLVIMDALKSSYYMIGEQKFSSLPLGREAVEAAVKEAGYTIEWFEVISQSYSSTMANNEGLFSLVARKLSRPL
Sequence of Catechol O-methyltransferase (Homo sapiens) (P21964 whole entry, looked up): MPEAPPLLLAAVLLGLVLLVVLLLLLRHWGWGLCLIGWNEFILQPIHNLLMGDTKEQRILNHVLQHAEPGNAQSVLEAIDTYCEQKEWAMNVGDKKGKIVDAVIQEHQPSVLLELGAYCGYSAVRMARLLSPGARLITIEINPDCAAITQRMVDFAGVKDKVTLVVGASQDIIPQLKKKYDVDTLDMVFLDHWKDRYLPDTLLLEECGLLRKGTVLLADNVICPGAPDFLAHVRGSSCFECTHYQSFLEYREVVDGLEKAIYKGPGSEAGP
Sequence of Nuclear receptor subfamily 1 group I member 3 (Homo sapiens) (Q14994 whole entry, looked up): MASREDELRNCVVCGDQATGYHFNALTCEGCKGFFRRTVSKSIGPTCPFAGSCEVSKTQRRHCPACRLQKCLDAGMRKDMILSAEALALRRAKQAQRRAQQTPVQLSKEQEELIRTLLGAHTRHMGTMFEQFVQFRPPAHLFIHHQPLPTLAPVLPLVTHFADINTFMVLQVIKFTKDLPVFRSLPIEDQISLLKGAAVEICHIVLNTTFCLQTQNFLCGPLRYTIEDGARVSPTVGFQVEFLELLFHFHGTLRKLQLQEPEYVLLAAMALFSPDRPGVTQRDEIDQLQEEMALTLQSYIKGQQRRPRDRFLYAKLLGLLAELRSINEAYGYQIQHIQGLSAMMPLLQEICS
Sequence of Phenylethanolamine N-methyltransferase (Homo sapiens) (P11086 whole entry, looked up): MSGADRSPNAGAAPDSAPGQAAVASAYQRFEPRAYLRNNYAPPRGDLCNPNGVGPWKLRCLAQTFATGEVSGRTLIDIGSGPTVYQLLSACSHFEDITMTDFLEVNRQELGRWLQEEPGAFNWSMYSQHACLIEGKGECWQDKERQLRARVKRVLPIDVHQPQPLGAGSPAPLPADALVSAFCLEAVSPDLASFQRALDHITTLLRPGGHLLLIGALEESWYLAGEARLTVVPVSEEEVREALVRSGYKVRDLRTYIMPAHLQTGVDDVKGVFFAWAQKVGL

For O=Cc1ccco1, the outcome [1] was “inactive” and the outcome [2] was “inactive”.
For NC(=O)COc1c(F)cc(SCCNS(=O)(=O)c2ccccc2)cc1F, the Potency [3] was “inactive”, the Potency [4] was “inactive” and the Potency [5] was “inactive”.
For N[C@@H](Cn1oc(=O)[nH]c1=O)C(=O)O, the Potency [3] was “inactive”, the Potency [4] was “inactive” and the Potency [5] was “inactive”.
In the case of CCCC[N+]1(C)C2CC(OC(=O)[C@H](CO)c3ccccc3)CC1C1OC12 (stereo partly specified), the Potency [3] was “inactive”, the Potency [4] was “inactive” and the Potency [5] was “inactive”.
In the case of O=C/C=C/c1ccccc1, the outcome [6] was “inactive”, the outcome [7] was “inactive” and the outcome [8] was “inactive”. For the same molecule, the outcome [9] was “inactive”, the outcome [1] was “inactive” and the outcome [2] was “inactive”. The Potency [4] was “inactive” and the Potency [5] was “inactive”.
With NCCCP(=O)(O)O the Potency [3] was “inactive”, the Potency [4] was “inactive” and the Potency [5] was “inactive”.
Work on CCCN1CCC[C@@H](c2cccc(O)c2)C1 yielded an activity [10] of 4.08%, an activity change, negative = inhibition [11] of 1.62% and an activity [12] of 0.9%. The activity [13] was 6.74%, the Potency [4] was “inactive” and the Potency [5] was “inactive”.
For CCCN(CCC)[C@H]1CCc2c(F)ccc(O)c2C1, the Potency [3] was “inactive”, the Potency [4] was “inactive” and the Potency [5] was “inactive”.
For Oc1ccc2c3c1O[C@H]1c4[nH]c5ccccc5c4C[C@@]4(O)C(C2)N(CC2CC2)CCC314 (stereo partly specified), the Potency [3] was “inactive”, the Potency [4] was “inactive” and the Potency [5] was “inactive”.
CCCCCOc1cc2c(cc1-c1cc(/C=C/C(=O)O)ccc1O)C(C)(C)CCC2(C)C gave an activity [10] of -5.76%, an activity change, negative = inhibition [11] of -6.96% and an activity [12] of -28.2%. For the same molecule, the activity [13] was 0.0952%, the Potency [4] was “inactive” and the Potency [5] was “inactive”.
For NNC(=O)c1ccc(O)cc1, the Potency [3] was “inactive”, the Potency [4] was “inactive” and the Potency [5] was “inactive”.
In the case of C[N+](C)(C)CC#CCOC(=O)Nc1cccc(Cl)c1, the Potency [3] was “inactive”, the Potency [4] was “inactive” and the Potency [5] was “inactive”.
With COc1ccc(CNC(=O)/C=C/c2ccc3[nH]cc(CCN(C)C)c3c2)cc1 the Potency [3] was “inactive”, the Potency [4] was “inactive” and the Potency [5] was “inactive”.
With NCCc1ccc(S(=O)(=O)F)cc1 the outcome [14] was “inactive”, the Potency [3] was “inactive” and the Potency [4] was “inactive”. The Potency [5] was “inactive”.
In the case of O=C1C=CC(=O)C=C1, the Potency [3] was “inactive”, the Potency [4] was “inactive” and the Potency [5] was “inactive”.

— PubChem BioAssay (NCATS)
